From PubChem
CDC25B CDK2 inh = human CDC25B-CDK2/CyclinA binding inhibition; P30305+P24941; hit rate 0.72% among 94,000; z-score (concentration not given with the values); AID 1259370; HTRF CDC25B-CDK2/CyclinA binding, anti-His/anti-Flag; active compounds read high; in the data active means z-score above about 3.2
TAR Tat displ = HIV-1 TAR-Tat binding disruption; HIV-1 TAR RNA, Tat peptide displacement FRET; active compounds read high; z-score (no concentration beside the values); hit rate 0.6% among 100,000; AID 1259389; active means z-score of 3 or more in at least 2 runs
Numbers without * were called inactive; / = not tested or not shown. Only some compounds are listed: those with a hit (about 0.86% of all), similar ones and a draw of the others.

SMILES | CDC25B CDK2 inh | TAR Tat displ
COc1cc(-c2oc3cc(O)cc(O)c3c(=O)c2O[C@@H]2O[C@H](CO)[C@@H](O)[C@H](O)[C@H]2O)ccc1O | / | 0.39
CCOC(=O)C1CCCN(c2cc(NCC(C)C)c3c4c(onc24)-c2ccccc2C3=O)C1 (configuration not stated) | -1.22 | 0.8
CCOC(=O)C1=C(c2ccccc2)Nc2ncnn2C1c1cccc(Br)c1 (configuration not stated) | 2.2 | 2.72
COc1ccc(N2CSC3=C(C#N)C(c4cc(Br)ccc4OC)CC(=O)N3C2)cc1 (configuration not stated) | 5.38* | -0.71
CC(C)Cn1cc(NC(=O)NCCCN2CCCC2)c2ccccc2c1=O | / | 1.03
Fc1ccc(NCc2ccncc2)cc1 | 15.4* | 1.05
CC1=C(C(=O)OCC2CCCO2)C(c2ccccc2F)C2=C(CC(C)(C)CC2=O)N1 (configuration not stated) | -0.72 | 0.14
CCCCC(=O)Nc1nnc(S(=O)(=O)N2CCCCC2)s1 | -2.05 | 3.27
CCc1c(C)nc2nc(-c3ccco3)[nH]n2c1=O | -0.34 | -0.83
CC1=CC(C)(C)N(C(=O)CSc2nnc(C)s2)c2ccccc21 | -0.98 | -1
Nc1ccc(F)c(-c2nnc(-c3ccccc3)o2)c1 | / | 33.2*
Cc1cc(C)cc(OCc2cc(=O)n3oc(C)cc3n2)c1 | -0.7 | 0.64
C=CC[n+]1ccc(/C=C2\Sc3ccccc3N2C)cc1 | -3.41 | 1.65
Cc1n[nH]c(C)c1Oc1ccc(Cl)cc1 | -1.81 | /
O=C(NCC1CCCO1)c1cccc(N2C(=O)CCS2(=O)=O)c1 (configuration not stated) | -1.27 | 1.47
CC1CCCC(NC(=O)C2(C)Cn3c(cc4occc43)C(=O)N2C2CCCC2)C1C (configuration not stated) | / | 0.67
CCc1cc2c3c([nH]c2cc1S(=O)(=O)NCC1CCN(CCc2cccs2)CC1)CCCC3=O | / | 1.29
Oc1cccc(Nc2nc(-c3cccnc3)cs2)c1 | -1.45 | 2.75
O=C(CSc1ccc2nnc(-c3ccccc3)n2n1)Nc1ccc(F)cc1F | -3.63 | /
COc1ccc2nc(Nc3sc4c(c3C(N)=O)CCCC4)sc2c1 | 4.27* | -1.26
CC(C)Cn1cc(NC(=O)NCCCN(C)c2ccccc2)c2ccccc2c1=O | 19.5* | -0.7
O=C(CN1C(C(=O)c2ccccc2)=C(N2CCCCC2)c2ccccc2S1(=O)=O)c1ccccc1 | -0.76 | -1.14
O=S(=O)(NCc1ccc(-c2csnn2)cc1)c1cc(C(F)(F)F)cc(C(F)(F)F)c1 | -0.91 | /
CCc1nn2c(=O)cc(CSc3ccccc3NC(C)=O)nc2s1 | / | -0.3
Cc1ccc2oc(-c3ccccc3F)c(O)c(=O)c2c1 | -0.64 | -0.18
SMILES | CDC25B CDK2 inh | TAR Tat displ
O=C(c1nc2n(n1)C1(CCCCC1)[C@@H]1CCCC[C@@H]1N2C(=O)C1CCCCC1)N1CCOCC1 | -0.54 | 1.75
Cc1nnc2c(Nc3ccc(N(C)C)cc3)nc3ccccc3n12 | 0.17 | 0.85
COc1cc(C2Nc3cccc4cccc(c34)N2)ccc1OCc1ccccc1 | -3.08 | 0.66
O=c1cc(-c2cc(O)c(O)c([C@@H]3O[C@H](CO)[C@@H](O)[C@H](O)[C@H]3O)c2)oc2cc(O[C@@H]3O[C@H](CO)[C@@H](O)[C@H](O)[C@H]3O)cc(O)c12 | / | 24.7*
Cc1cc(C)n(CC(C)O)c(=O)c1C#N (configuration not stated) | 15.5* | 0.95
CC1CCC(NC(=O)C2CCN(S(=O)(=O)c3ccc4[nH]c(=O)ccc4c3)CC2)CC1 (configuration not stated) | / | 2.79
COc1cccc(OC)c1C(=O)NN | -2.14 | /
O=c1c(O[C@@H]2OC([C@H](O)CO)[C@H](O)[C@H]2O)c(-c2ccc(O)c(O)c2)oc2cc(O)cc(O)c12 (some centres not stated) | / | 26.9*
COc1cc2c(NC3CCN(C(C)C)CC3)nc(C3CCCCC3)nc2cc1OCCCN1CCCC1 | / | 0.21
COc1ccc(-c2nnc(SCCOc3ccccc3C)o2)cc1 | 1.53 | 1.67
COc1ccc(Cl)cc1Nc1nc(-c2c(C)nc3ccccn23)cs1 | 6.62 | 8.26*
Cc1nc2sccn2c(=O)c1S(=O)(=O)Nc1ccc(Br)cc1F | / | 1.79
COc1ccc2c(c1)Cc1sc(NC(=O)c3ccc(OC)c(Br)c3)nc1-2 | 19.4* | 0.6
COc1ccc(-c2cc(C(F)F)n3ncc(C(=O)N(C)C4CCCCC4)c3n2)cc1 | -0.47 | -0.62
Cc1cc(Nc2ccc(N(C)C)cc2)c2cccc(C)c2n1 | -0.51 | 22*
COc1ccc(-n2c(C)cc(CNS(=O)(=O)c3cc(Cl)ccc3OC)c2C)cc1 | / | 1.03
O=c1cc(-c2ccccc2)oc2cc(O)c(O)cc12 | / | 29*
CCOc1ccc(Nc2nc(-c3ccccn3)cs2)cc1 | 18.8* | /
COc1ccc(OC)c(C2CC(=O)N3CN(c4ccc(F)cc4)CSC3=C2C#N)c1 (configuration not stated) | 3.97* | -2.08
CCc1ccc(C2Nc3cccc4cccc(c34)N2)cc1 | -1.07 | 34.9*
COc1ccc(C2CC(=O)N3CN(CCCc4ccccc4)CSC3=C2C#N)cc1OC (configuration not stated) | 5.85* | 0.56
Cc1ccccc1-c1nc(Cn2c(C)nc3onc(C)c3c2=O)c(C)o1 | / | 1.17
CCC(C)NC(=O)C1c2ccccc2C(=O)N(C)C1c1cccs1 (configuration not stated) | -0.98 | /
CCN(CC)c1ccc(Nc2nc(-c3sc(N)nc3C)cs2)cc1 | 0.23 | 5.68*
N#CC1=C2SCN(c3cccc(Cl)c3)CN2C(=O)CC1c1ccc(F)cc1 (configuration not stated) | 7.39* | -0.98
SMILES | CDC25B CDK2 inh | TAR Tat displ
CCN1C(=O)c2cccc3c(S(=O)(=O)NC(Cc4ccccc4)C(=O)O)ccc1c23 (configuration not stated) | -0.79 | 1.1
c1nc(N2CCCC2)c2nc3n(c2n1)CCCCC3 | -1.2 | 1.53
CCCC1=NN(c2ccc(Cl)cc2)C(=O)C1 | 6.23* | 0.59
CC(=O)NC1=NN(C(C)=O)C(c2ccc(Sc3ccc(C)cc3)o2)S1 (configuration not stated) | -0.44 | 1.97
Cc1csc2nc(CSc3nnc(-c4cccc(F)c4)n3C)cc(=O)n12 | / | 0.11
O=c1c2cc3c(cc2nc2sc(Nc4cccc(Cl)c4)nn12)OCO3 | -0.16 | 0.98
COc1ccc(-n2c(C)c3c(C)nn4cc(-c5ccc(C)o5)cc4c3c2C)cc1 | 7.22* | 16.1*
O=C(CSc1n[nH]c(-c2ccccc2)n1)c1ccc(Cl)cc1 | -1.38 | /
CN(C)CCOC(=O)c1ccco1 | -3.21 | 1.62
CCC(=O)Nc1cc(C(C)(C)C)on1 | -0.95 | 1.35
COCCCNC(=O)NC1COc2ccccc2C1 (configuration not stated) | / | 1.04
Cc1c(C(=O)O)sc2ncnc(NCCC(C)C)c12 | / | 10.1*
O=C1c2cccnc2C(=O)N1Cc1ccc(F)cc1S(=O)(=O)NC1CCCc2ccccc21 (configuration not stated) | / | 0.75
COc1cc(OC)cc(-c2nnc(Cc3ccc(OC)c(OC)c3)o2)c1 | -1.4 | -0.75
O=C(Nc1nccs1)C1CCN(S(=O)(=O)c2cc(C(=O)N3CCCCC3)cs2)CC1 | / | 1.95
CCOc1ccc(C2CC(=O)N3CN(C(C)c4ccccc4)CSC3=C2C#N)cc1 (configuration not stated) | 5.27* | 3.19
